From PubChem
Compounds with a hit are over-represented: about 5.9% of the library has one in this group of screens.
TGFb inhibitor: TGF-b pathway inhibition. HepG2 CAGA-GFP TGF-b/SMAD3 reporter, GFP fluorescence, 18 h; TGF-beta stimulated, 500 pg/mL final. Potency, µM (highest dose often 46.1 µM), without a hit: top-dose activity, negative = inhibition, hits mostly inhibitors. 1.2% of 410,000 active. AID 588855; note: % is set by controls: 0 for no effect and ±100 for the full control effect; nearly all actives have a fitted effect of over 65% in size
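Per well, imaged GFP fluorescence of HEPG2 CAGA-GFP cells gives the signal; cells get compound, then TGF-beta (500 pg/mL final), 18 h at 37 degrees C; %Activity versus -TGF-beta and +DMSO controls.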
KB-3-1 cytotox: KB-3-1 parental cell cytotoxicity. AID 1347075. 1.4% of 400,000 active. KB-3-1 viability, CellTiter-Glo ATP luminescence, 72 h. Potency, µM (titrated, usually from 46.1 µM), actives largely listed as cytotoxic; note: % is set by controls: 0 for no effect and ±100 for the full control effect; nearly all actives have a fitted effect of over 60% in size
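Cells are dispensed, compounds pinned in, plates held at 37 °C for 72 h, then CellTiter-Glo is added and luminescence read after 10 minutes. Cell line: parental KB-3-1 in phenol-red-free DMEM, 10% FBS.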
HepG2 tox: kills HepG2 cells in TGF-b inhibitor counter-screen; HepG2 CAGA-GFP viability, ATP luminescence, 18 h; Potency, µM (series often up to 46.1 µM), without a hit: at the top dose activity change, negative = cytotoxicity, hits mostly cytotoxic; 0.76% of 410,000 active
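CellTiter-Glo luminescence gave cytotoxicity after 18 hours at 37 degrees C. The cells were HepG2 CAGA-GFP in 1% FBS DMEM, stimulated with 500 pg/mL TGF-beta after compound addition. %Activity was normalised to no-cell wells (complete cell-killing) and DMSO (no toxicity), and curves were fitted and classified.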
KB-V1 MDR tox: kills drug-selected multidrug resistant KB-V1 cells; Potency, µM (series often up to 46.1 µM), actives largely listed as cytotoxic; 3.4% of 400,000 active; KB-V1 MDR cells viability, CellTiter-Glo, 72 h; note: % is set by controls: 0 for no effect and ±100 for the full control effect; nearly all actives have a fitted effect of over 60% in size
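KB-V1, DMEM (no phenol red) + 10% FBS; cpd pin-transferred, titration series; 72 h, 37 degrees C; CellTiter-Glo, luminescence. Data normalized, curve-fit.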
ATXN viability: cell viability loss in ATXN counter-screen; S2 cells (HEK-293 line with an ATXN2-luciferase reporter) viability, CellTiter-Fluor protease fluorescence, 24 h; Potency, µM (highest dose often 56.7 µM), usual class: cytotoxic; 0.49% of 400,000 active; AID 651635; note: nearly all actives have a fitted effect of over 40% in size
ATXN2 expr inh: reduces ATXN2 reporter expression in HEK-293 cells. HEK-293 ATXN2-luciferase reporter, luminescence, 24 h. Potency, µM (top dose mostly 57 µM), without a hit: at the top dose activity change, negative = inhibition, usual class: inhibitors. 0.72% of 360,000 active. AID 1745845; note: % is set by controls: 0 for no effect and ±100 for the full control effect; nearly all actives have a fitted effect of over 55% in size
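ATXN2-luciferase reporter cells (luciferase flanked by upstream and downstream ATXN2 gene portions) were treated 24 h at 37 °C with compounds at up to 57 uM. SteadyGlo luminescence gave expression; GF-AFC fluorescence gave viability.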
Starred values were filed as active, the others as inactive; i = inactive; ? = inconclusive; . = not tested or not shown; ! = repeats disagree; [ ] = dose if it differs, or a comment. Calls come from the whole dose curve; as a rule, active = well fitted curve in the direction sought with a large enough effect; inconclusive = small, poorly fitted or top-dose-only effect, or another doubt; inactive = no such curve, though single readings can be large; an effect the other way counts as inactive or inconclusive. Potency is the fitted concentration of half-maximal effect.

SMILES	TGFb inhibitor	KB-3-1 cytotox	HepG2 tox	KB-V1 MDR tox	ATXN viability	ATXN2 expr inh
COc1ccc(C(Nc2cc(C)ccn2)c2ccc3ccc(C)nc3c2O)cc1 (stereo not given)	1%	i	5%	i	i	1%
CCN(CC)C1Oc2cc3c(cc2C(c2cccc(OC)c2O)C1C)OCO3 (stereo not given)	?	?	-3%	?	?	-24%
O=C(C1CCN(S(=O)(=O)c2cccnc2)CC1)N1CCN(c2cccc(Cl)c2)CC1	-13%	?	-3%	6.5µM*	i	-24%
C(=N\Nc1ncnc2sc3c(c12)CCC3)/c1ccncc1	?	?	-26%	18µM*	i	-16%
COc1cc(C(=O)N/N=C(\c2ccccc2)c2ccccn2)cc(OC)c1OC	-4%	?	-24%	i	i	2.5µM*
COC(=O)[C@@H]1CCCN1C(=O)c1c(OC)cc(=O)n2c1CCN(Cc1ccc3c(c1)OCCO3)CC2	.	.	.	.	i	.
CNc1ccc(/C=C/C(=O)c2cccc3ccccc23)cc1[N+](=O)[O-]	-23%	?	-1%	15µM*	?	?
COc1cc(-c2cc(C)c3cccc(OC)c3n2)cc2c1OCCN(C(=O)CC1NC(=O)c3ccccc31)C2 (stereo not given)	.	.	.	.	i	.
COc1cc(OC)cc(C(=O)NC(=S)Nc2ccc3c4c(cccc24)CC3)c1	-15%	i	-2%	i	i	-13%
COc1ccc2sc(N(CCCN(C)C)C(=O)c3ccc(S(=O)(=O)N(C)Cc4ccccc4)cc3)nc2c1	-21%	?	-45%	?	?	-34%
O=C1CC(c2cccc(O)c2)c2c(nc(SCc3ccccc3F)[nH]c2=O)N1 (stereo not given)	-19%	i	7.1µM*	i	i	-1%
C(=C\c1nc(N2CCCCCC2)c2ccccc2n1)/c1ccccc1	0%	i	-40%	18µM*	?	?
CCOC(=O)C(=O)c1c(-c2ccccc2)nc2ccccn12	0%	i	-14%	i	i	-4%
CCOC(=O)c1cccc(Nc2c3c(nc4ccccc24)CCC3)c1	?	i	-40%	?	?	?
N#CC1=C(N)NC(SCC(=O)c2ccc(Br)cc2)=C(C#N)C12CCCCC2	?	?	-35%	16µM*	i	-16%
COc1ccc(Br)cc1/C=N/NC(=O)c1cc(OC)c(OC)c(OC)c1	10%	i	-4%	i	i	9%
O=C1c2cccc(OCC(=O)N3CCCc4ccccc43)c2CCN1Cc1ccc(Br)cc1	0%	18µM*	-2%	18µM*	?	?
O=C(Cn1cnc2sc(-c3ccccc3)cc2c1=O)NCc1ccco1	27%	18µM*	0%	?	i	12%
O=C1NC(Cc2ccccc2)c2nc3cc(F)ccc3c(=O)n2-c2cc3ccccc3cc21 (stereo not given)	9%	?	-18%	?	?	-22%
Cn1nnnc1Sc1ncnc2scc(-c3ccccc3)c12	?	?	-27%	?	?	?
Cc1cc(C)cc(C(=O)NCCn2cc(C(=O)N3CCSCC3)nn2)c1	.	.	.	.	i	.
Cc1cc(/C=C2\SC(=S)N(Cc3ccco3)C2=O)c(C)n1-c1cccnc1	27%	i	-1%	?	i	1%
CCCN(Cc1cc2cc(C)ccc2[nH]c1=O)C(=O)c1cccc(OC)c1	7%	16µM*	-3%	7.3µM*	i	-2%
O=C1CC(N2CCN(c3ccc(Cl)cc3)CC2)C(=O)N1c1ccc(F)cc1 (stereo not given)	-15%	i	-42%	i	i	-33%
CCOc1cccc2sc(N(CCCN(C)C)C(=O)c3ccc(S(=O)(=O)N(CC)Cc4ccccc4)cc3)nc12	?	?	-105%	10µM*	?	?
SMILES	TGFb inhibitor	KB-3-1 cytotox	HepG2 tox	KB-V1 MDR tox	ATXN viability	ATXN2 expr inh
Cc1onc(-c2ccccc2)c1C(=O)N/N=C/C(Br)=C/c1ccccc1	?	?	-3%	15µM*	i	-24%
Cc1nn(CC(=O)Nc2cc(S(=O)(=O)N(C)C)ccc2Cl)c(C)c1[N+](=O)[O-]	1%	i	4%	21µM*	i	0%
C#CCn1c(=NC(=O)c2ccc(S(=O)(=O)N3CCCc4ccccc43)cc2)sc2cc(S(N)(=O)=O)ccc21	?	?	5%	i	i	-3%
COc1cccc(CN2CCC2(C)C(=O)Nc2cccc(NS(C)(=O)=O)c2)c1OC (stereo not given)	-5%	i	-27%	i	i	46%
Cc1ccc(C)c2c1[nH]c1ccc([N+](=O)[O-])cc12	-7%	?	-25%	8.2µM*	i	-26%
CCc1cc2cc3c(cc2nc1SCC(=O)N1CCN(C(=O)c2ccco2)CC1)OCO3	-4%	i	-6%	?	i	-13%
CCN1CCN(C(=O)c2ccc(Sc3ccccc3Cl)c([N+](=O)[O-])c2)CC1	-17%	i	-13%	13µM*	i	-8%
Cc1ccc(-c2csc(NC(=O)C3=COCCO3)n2)cc1	-20%	i	-20%	i	i	64%
COc1ccc(/C=N/NC(=O)c2csc(-n3nc(C)cc3C(F)(F)F)n2)cc1	27%	7.3µM*	3%	i	?	?
CC1CCCN(C(=O)c2ccc(CSc3nc4ccncc4n3Cc3ccccc3)cc2)C1 (stereo not given)	?	i	-23%	i	.	.
CCc1ccc(CNC(=O)c2sc3ncccc3c2-n2c(C)ccc2C)cc1	11µM*	?	-43%	i	?	-34%
Cn1c(-c2ccccn2)[n+](C)c2ccccc21	-12%	i	-17%	i	i	-20%[11.3 µM]
CC(C)CCn1c(=O)c2sccc2n2c(CCCC(=O)Nc3ccc(F)c(Cl)c3)nnc12	?	.	-30%	.	.	.
Cc1cccc(C(=O)NCC(=O)N2CCN(c3ccccn3)CC2)c1	5%	i	0%	21µM*	i	10%
C=CCC[C@H](Cc1ccc(F)cc1)C(=O)OC[C@@H](Cc1c[nH]c2ccccc12)NC(=O)[C@H](CC=C)CC(=O)NCCO	?	i	-48%	i	?	?
CSc1ccc(CN(C)Cc2nc3cc(C(F)(F)F)ccc3c(=O)[nH]2)cc1	-5%	i	-9%	23µM*	i	-19%
